LDHA block – inhibitors of human lactate dehydrogenase A. purified LDHA, NADH/diaphorase-resazurin fluorescence; hits give low values. activity change, % (values are at about 110 or 230 µM). 0.15% of 480,000 active. AID 1347041; in the data active = activity change below about -30%; inconclusive = mostly about -25% to -30%;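 also: plate controls were DMSO wells for no effect and wells without enzyme for full effect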
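Human LDH5 (2 nM) was incubated with 0.06 mM NADH and 0.2 mM pyruvate for 5 min at room temperature in Tris pH 7.4. Remaining NADH was coupled through diaphorase/resazurin, and resorufin fluorescence was read at 0 and 20 min.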
GLP-1R agonist – GLP-1 receptor (human) agonism. P43220. HEK293 GLP-1R CRE-luciferase, luminescence, 4-6 h; cells express a hypersensitive GLP-1R form. Potency, µM (titrated, usually from 45.6 µM), for the others: top-dose activation, usual class: activators. 0.007% of 380,000 active. AID 624172; also: potency is read from the fitted curve at half-maximal effect; % of control where 0% means no effect
Target sequence (P43220 whole entry, looked up): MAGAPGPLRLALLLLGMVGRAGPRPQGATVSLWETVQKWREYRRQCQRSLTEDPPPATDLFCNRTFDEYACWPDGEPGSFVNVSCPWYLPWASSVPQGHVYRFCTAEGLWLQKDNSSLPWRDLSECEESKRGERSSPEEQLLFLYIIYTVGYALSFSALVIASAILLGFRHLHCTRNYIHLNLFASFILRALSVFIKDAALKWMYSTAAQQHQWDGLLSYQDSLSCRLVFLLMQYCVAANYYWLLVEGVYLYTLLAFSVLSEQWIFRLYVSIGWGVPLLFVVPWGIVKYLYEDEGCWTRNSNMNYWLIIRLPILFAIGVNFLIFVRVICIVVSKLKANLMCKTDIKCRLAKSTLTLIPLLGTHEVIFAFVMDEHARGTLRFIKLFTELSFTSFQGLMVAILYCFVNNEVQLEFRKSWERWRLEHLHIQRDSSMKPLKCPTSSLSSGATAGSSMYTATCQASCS
HEK293 tox – cytotoxic in the GLP-1 receptor inverse agonist counter-screen. HEK293 cAMP-luciferase reporter cells, luminescence, 24 h. 0.13% of 410,000 active. Potency, µM (highest dose often 38.3 µM), for inactives: top-dose activity change, negative = inhibition, usual class: inhibitors;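 also: loss of luciferase light is scored as toxicity; potency is read from the fitted curve at half-maximal effect; % is scaled to controls: 0 for no effect and ±100 for the full control effect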
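Step one: seed cells (200 cells/uL, DMEM with 10% Nu serum, 1% pen-strep). Step two: 12-hour incubation at 37 deg C. Step three: pin 23 nL compound, incubate 24 hr. Step four: add luciferase reagent, read luminescence 12 min later.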
PTHR1 agonist – PTHR1 (human) receptor agonism; Potency, µM (titrated, usually from 115 µM), without a hit: at the highest dose activation, hits mostly activators; 0.075% of 410,000 active; AID 743266; Q03431; HEK293 GP2 PTHR1 cells, GloSensor cAMP luminescence, 1 h; also: potency is read from the fitted curve at half-maximal effect; nearly all actives have a fitted effect of over 55% in size
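HEK-293-derived GP2 cells expressing PTHR1 and a GloSensor cAMP reporter, 3,000/well, plated overnight, given luciferin plus IBMX (each 0.5 mM as added) for 1 h at 37 °C, then compound for 1 h at 37 °C. Luminescence was read after 15 min at room temperature.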
GLP-1R inv ag – inverse agonists of human GLP-1 receptor. HEK293 GLP-1R CRE-luciferase, luminescence, 24 h; GLP-1R form is constitutively active. Potency, µM (highest dose often 38.3 µM), without a hit: top-dose activity change, negative = inhibition, hits mostly inhibitors. 1.6% of 410,000 active. AID 624417; also: potency is read from the fitted curve at half-maximal effect; % is scaled to controls: 0 for no effect and ±100 for the full control effect; nearly all actives have a fitted effect of over 55% in size
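Luminescence readout: a drop in cAMP-driven luciferase signal flags inverse agonism at a constitutively active GLP-1R stably expressed in HEK293. Compound exposure lasted 24 hr at 37 deg C, 5% CO2.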
mIDH1 inhibitor – blocks human mutant IDH1 R132H enzyme | O75874 | IDH1-R132H enzyme, NADPH consumption, diaphorase/resazurin fluorescence | Potency, µM (top dose mostly 76.6 µM), for the others: at the top dose activity change, negative = inhibition, most hits filed as inhibitors | 0.093% of 390,000 active; also: potency is read from the fitted curve at half-maximal effect; % is scaled to controls: 0 for no effect and ±100 for the full control effect; nearly all actives have a fitted effect of over 65% in size
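IDH1-R132H (0.5 ug/mL) preincubated 30 min with compound, then NADPH (0.016 mM) and alpha-KG (2 mM) added; 80 min at RT, pH 7.5. Remaining NADPH coupled via diaphorase/resazurin to fluorescence (540/590 nm); concentration-response curves normalized to no-enzyme control.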
Numbers without * were called inactive; i = inactive; ? = inconclusive; . = not tested or not shown; [ ] = dose if it differs, or a comment. Shown are actives, neighbours in structure and some others; about 1.7% of the full set was active somewhere. Unless noted, calls follow the shape of the dose curve; as a rule, active = well fitted curve in the direction sought with a large enough effect; inconclusive = small, poorly fitted or top-dose-only effect, or another doubt; inactive = no such curve, though single readings can be large; an effect the other way counts as inactive or inconclusive.

SMILES	LDHA block	GLP-1R agonist	HEK293 tox	PTHR1 agonist	GLP-1R inv ag	mIDH1 inhibitor
CC(C)(C)c1ccc(C(=O)C[n+]2ccccc2Cl)cc1	-52*	.	.	.	.	.
CCOC(=O)c1cc(-c2ccccc2)n(CCCC(=O)Nc2ccc(CC)cc2)c1C	-11	.	-17%	-26%	10µM*	-5%
COc1ccc(Br)cc1[C@H]1[C@@H]2C=CCC[C@@]2(C)C(=O)N1Cc1ccccc1	-1	5%	-15%	-24%	4.5µM*	-21%
Cc1cccc(-c2nc3cc(NC(=O)c4cccs4)ccc3o2)c1	0	.	.	.	.	.
CN(Cc1ccc2c(c1)OCO2)C(=O)c1cccc(OCc2ccccc2)c1	5	.	.	.	.	.
O=C(Nc1ccc(F)cc1)c1cc(S(=O)(=O)Nc2ccc(F)cc2)cs1	-1	-17%	-30%	i	10µM*	3%
Oc1ccc(Cl)cc1CNc1cnc2ccccc2c1	1	2%	-6%	-41%	10µM*	16%
CCN(C(=O)CN1CCN(C)CC1)c1cccc2ccccc12	-36*	0%	-2%	-39%[57.5 µM]	1%	1%
O=C(O)c1cccc(S(=O)(=O)N2CCCC2)c1	-12	3%	21%	i	2%	-8%
O=C(OCc1ccccc1)N1CCC2CC1c1cc(N3CCCCC3)ccc12 (stereo unspecified)	-4	15%	-2%	-30%	?	2%
COc1ccc(CN2C[C@H](Cc3ccccc3)[C@@H](CC(=O)Nc3ccccc3)C2=O)cc1	-4	14%	-4%	-33%	8.9µM*	3%
Cc1cccc(C)c1OCC(O)CN1CCc2ccccc2C1 (stereo unspecified)	-2	2%	1%	-19%	10µM*	5%
NCC(O)(c1ccc(Cl)cc1)c1ccc(Cl)cc1	-2	-2%	-11%	i	?	-4%
CCc1ccccc1NC(=O)c1ccc(CN2CCC(Cc3ccccc3)CC2)cc1	-3	-2%	?	-12%[57.5 µM]	8.9µM*	2%
O=C(CSc1nnc(-c2ccc(F)cc2)n1CC1CCCO1)Nc1ccc2c(c1)CCC2 (stereo unspecified)	0	.	.	.	.	.
O=C(C=C=Nc1ccccc1)C(=O)N=C=Cc1ccccc1	-4	0%	13µM*	-26%	?	10%
COc1ccc(C2Nc3ccccc3C(=O)N2Cc2ccco2)cc1COc1ccc(F)cc1 (stereo unspecified)	-1	-14%	-8%	-25%	10µM*	1%
CCC(C)Sc1ccc(-c2nc3ccc(C)cn3c2NCc2ccccc2)cc1OC (stereo unspecified)	1	-4%	-25%	i	2.8µM*	7%
Cc1cccc(N(C)C(=O)COC(=O)c2ccc(F)c(Cl)c2)c1	0	.	.	.	.	.
COC(=O)\C(=C/C=C/C=C/N(C)C)C(C)=O	9	.	.	.	.	.
O=C1N[C@@H](Cc2ccccc2)C(=O)N2[C@@H]3N(S(=O)(=O)c4ccccc4)c4ccccc4[C@]3(Br)C[C@@H]12	-1	2%	16%	-51%	10µM*	8%
Cc1ccc(-n2c(SCC(=O)O)nc3c(sc(=S)n3-c3ccc(C)c(C)c3)c2=O)cc1	-4	-2%	5%	-34%	-22%	5%
COc1ccc(NC(=O)C=C(C)C)cc1OC1CCCC1	13	.	.	.	.	.
Cc1cc(Nc2ccc3c(c2)OCCO3)c2cccc(C)c2n1	-4	4%	8.9µM*	i	?	4%
O=C(CCC1CCCCC1)Nc1cccc2c1CCCC2	2	.	.	.	.	.
CN(CC(=O)Nc1c(F)cccc1F)Cc1ccccc1	-4	.	.	.	.	.
C[C@@H](CSc1ccc(Br)cc1)CN1CC[C@H](C(C)(C)C)CCC1=O	1	-4%	0%	-58%	?	9%

Screening results: PubChem, National Center for Advancing Translational Sciences (NCATS)
